{"source": "PubChem BioAssay", "key": {"[1]": {"test": "liver-stage malaria parasite load reduction – cell-based, known kinase inhibitor set, luminescence, hepatoma host viability (AID 624392);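 further: infected cells incubated roughly two days before readout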", "conditions": "Plasmodium liver stage in hepatoma cells, luciferase luminescence, concentration not given here; liver cell % of control: measured here: host liver cell viability; parasite % of control: stronger effect = lower value"}, "[2]": {"test": "altered dexamethasone sensitivity, NF-kB reporter, cell-based, luciferase, IL-1B stimulus (AID 624486);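 on percent of negative control (+Dex): 100% = mean signal of vehicle control wells on the plate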", "conditions": "IL-1B + dexamethasone, luminescence; percent of negative control (+Dex): actives lie on both sides, concentration not given here; z-score: measured here: IL-1B alone, no Dex"}, "[3]": {"test": "C. elegans survival during P. aeruginosa infection – whole organism (AID 651566);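 further: tested at 14 µM; sign flipped so higher z means a lower ratio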", "conditions": "C. elegans killed by P. aeruginosa, survival ratio"}, "[4]": {"test": "pro-inflammatory signaling induction in mouse macrophages – cell-based, murine, luminescence (AID 652131)", "conditions": "murine macrophage pro-inflammatory reporter, stronger effect = higher value"}, "[5]": {"target": "Cellular tumor antigen p53 (Homo sapiens) (UniProt P04637)", "sequence (P04637 whole entry, looked up)": "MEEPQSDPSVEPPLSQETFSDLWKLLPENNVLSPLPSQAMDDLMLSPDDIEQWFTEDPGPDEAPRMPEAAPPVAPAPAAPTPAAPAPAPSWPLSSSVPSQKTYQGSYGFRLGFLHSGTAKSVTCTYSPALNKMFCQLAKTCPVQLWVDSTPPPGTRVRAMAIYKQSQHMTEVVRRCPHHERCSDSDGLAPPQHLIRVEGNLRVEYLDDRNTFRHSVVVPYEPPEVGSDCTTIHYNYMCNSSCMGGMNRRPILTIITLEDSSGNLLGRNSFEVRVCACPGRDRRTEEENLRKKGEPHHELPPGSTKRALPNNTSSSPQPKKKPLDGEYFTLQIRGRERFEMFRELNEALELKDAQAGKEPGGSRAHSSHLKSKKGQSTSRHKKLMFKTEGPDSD", "test": "GFP-p53 level modulators in HPV16+ cells – imaging, known kinase inhibitor set, EGFP/DsRed ratio (AID 1053116);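 further: cells exposed to compounds for 24 h at 37 °C before reading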", "conditions": "GFP-p53 stability, stronger effect = higher value; EGFP object count: measured here: GFP-p53 positive objects count"}, "[6]": {"test": "inducers of IRF3 signaling, differentiated THP-1 – cell-based, PMA-stimulated THP-1, luminescence (AID 1053176)", "conditions": "PMA-differentiated THP-1, IRF3 reporter luminescence; stronger effect = higher value"}, "[7]": {"test": "growth inhibition of DIPG cells – cell-based, MIPE4.0 library, CellTiter-Glo luminescence, qHTS (AID 1347066; cut-off not given, nearly all actives have AC50 up to about 30 µM;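 further: cells exposed to compound for 48 hours before readout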)", "conditions": "SU-DIPG-VI viability, CellTiter-Glo ATP luminescence"}, "[8]": {"test": "compounds altering HSF1 focus formation in cells – imaging, Selleck Cancer Library (AID 1347162; in the data active means plate-normalised HSF1 focus index below about 0.46)", "conditions": "human cells, HSF1 nuclear foci imaging, at 10 µM; SSMD: measured here: HSF1 foci SSMD mean; cell count: measured here: cell number; plate-normalised HSF1 focus index: stronger effect = lower value"}, "[9]": {"test": "MELAS cybrid and Rieske KO viability enhancers – cell-based, MELAS cybrids, Rieske KO mouse fibroblasts, CellTiter-Glo, primary screen (AID 1508586;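 active means mean z-score across replicates of 1.96 or higher in either the MELAS or the Rieske mutant cell line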;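 further: z relative to plate mean and SD of compound and empty wells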)", "conditions": "low glucose"}, "[10]": {"test": "viability loss in pontine glioma line – cell-based, SU-DIPG-XIII, MIPE4.0, CellTiter-Glo, qHTS, dose response (AID 1347061; cut-off not given, nearly all actives have AC50 up to about 37 µM;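 further: cells exposed to compound for 48 hours before readout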)", "conditions": "CellTiter-Glo ATP luminescence"}, "[11]": {"test": "viability loss in pontine glioma line – cell-based, JHH-DIPG-1, MIPE4.0, CellTiter-Glo, qHTS, dose response (AID 1347062; cut-off not given, nearly all actives have AC50 up to about 27 µM;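 further: cells exposed to compound for two days before readout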)", "conditions": "JHH-DIPG-1 viability, CellTiter-Glo ATP luminescence"}, "[12]": {"test": "viability loss in pontine glioma line – cell-based, SU-DIPG-IV, MIPE4.0, CellTiter-Glo, qHTS, dose response (AID 1347063; cut-off not given, nearly all actives have AC50 up to about 30 µM;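 further: compound exposure lasted 48 hours before the viability readout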)", "conditions": "CellTiter-Glo ATP luminescence"}, "[13]": {"test": "JHH-DIPG-1 glioma cell viability, MIPE5.0 library, CellTiter-Glo luminescence, qHTS (AID 1347067; cut-off not given, nearly all actives have AC50 up to about 26 µM;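 further: cells exposed to compound for 48 hours before readout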)", "conditions": "JHH-DIPG-1 glioma viability, CellTiter-Glo ATP luminescence"}, "[14]": {"conditions": "MELAS cybrid survival, CellTiter-Glo 48 h, stronger effect = higher value"}, "[15]": {"conditions": "Rieske KO mouse fibroblast survival, CellTiter-Glo 72 h"}}, "note": "Inconclusive results are not listed. Calls of active or inactive are those of the source. Unless noted, how the calls were made is not given here.", "data": [{"smiles": "CCn1c(-c2nonc2N)nc2cnc(Oc3cccc(NC(=O)c4ccc(OCCN5CCOCC5)cc4)c3)cc21", "values": [{"measurement": "liver cell % of control", "setting": "[1]", "result": 80.1, "unit": "%"}, {"measurement": "parasite % of control", "setting": "[1]", "result": "42.7% (inactive)"}, {"measurement": "percent of negative control (+Dex)", "setting": "[2]", "result": "50.5% (inactive)"}, {"measurement": "z-score", "setting": "[2]", "result": -3.25}, {"measurement": "z-score", "setting": "[3]", "result": "0.625 (inactive)"}, {"measurement": "z-score", "setting": "[4]", "result": "1.15 (inactive)"}, {"measurement": "EGFP object count", "setting": "[5]", "result": 3}, {"measurement": "EGFP/DsRed ratio", "setting": "[5]", "result": "0.0358 (inactive)"}, {"measurement": "fraction signal", "setting": "[6]", "result": "0.007 (inactive)"}, {"measurement": "outcome", "setting": "[7]", "result": "inactive"}, {"measurement": "SSMD", "setting": "[8]", "result": 0.629}, {"measurement": "cell count", "setting": "[8]", "result": 7080}, {"measurement": "plate-normalised HSF1 focus index", "setting": "[8]", "result": "1.04 (inactive)"}, {"measurement": "z-score", "setting": "[9]; [14]", "result": "-0.727 (inactive)"}, {"measurement": "z-score", "setting": "[9]; [15]", "result": 0.152}]}, {"smiles": "CN(C)CCOc1ccc(-c2nc(-c3ccc4c(c3)CC/C4=N\\O)c(-c3ccncc3)[nH]2)cc1", "values": [{"measurement": "liver cell % of control", "setting": "[1]", "result": 69.4, "unit": "%"}, {"measurement": "parasite % of control", "setting": "[1]", "result": "215% (inactive)"}, {"measurement": "percent of negative control (+Dex)", "setting": "[2]", "result": "118% (inactive)"}, {"measurement": "z-score", "setting": "[2]", "result": 0.795}, {"measurement": "z-score", "setting": "[3]", "result": "-0.45 (inactive)"}, {"measurement": "z-score", "setting": "[4]", "result": "1.26 (inactive)"}, {"measurement": "EGFP object count", "setting": "[5]", "result": 9}, {"measurement": "EGFP/DsRed ratio", "setting": "[5]", "result": "0.212 (inactive)"}, {"measurement": "fraction signal", "setting": "[6]", "result": "-0.008 (inactive)"}, {"measurement": "outcome", "setting": "[10]", "result": "inactive"}, {"measurement": "AC50", "setting": "[11]", "result": "18.7 µM (active)"}, {"measurement": "AC50", "setting": "[12]", "result": "13.2 µM (active)"}, {"measurement": "AC50", "setting": "[7]", "result": "11.8 µM (active)"}, {"measurement": "AC50", "setting": "[13]", "result": "16.6 µM (active)"}, {"measurement": "SSMD", "setting": "[8]", "result": 1.6}, {"measurement": "cell count", "setting": "[8]", "result": 7550}, {"measurement": "plate-normalised HSF1 focus index", "setting": "[8]", "result": "1.1 (inactive)"}, {"measurement": "z-score", "setting": "[9]; [14]", "result": 0.717}, {"measurement": "z-score", "setting": "[9]; [15]", "result": 2.06}]}, {"smiles": "CNC(=O)c1cncc(/C=C/c2c(Cl)cccc2Cl)c1", "values": [{"measurement": "liver cell % of control", "setting": "[1]", "result": 138, "unit": "%"}, {"measurement": "parasite % of control", "setting": "[1]", "result": "48.1% (inactive)"}, {"measurement": "percent of negative control (+Dex)", "setting": "[2]", "result": "92% (inactive)"}, {"measurement": "z-score", "setting": "[2]", "result": 0.3}, {"measurement": "z-score", "setting": "[3]", "result": "0.1 (inactive)"}, {"measurement": "z-score", "setting": "[4]", "result": "0.203 (inactive)"}, {"measurement": "EGFP object count", "setting": "[5]", "result": 5.5}, {"measurement": "EGFP/DsRed ratio", "setting": "[5]", "result": "0.562 (inactive)"}, {"measurement": "fraction signal", "setting": "[6]", "result": "-0.0025 (inactive)"}, {"measurement": "z-score", "setting": "[9]; [14]", "result": "0.726 (inactive)"}, {"measurement": "z-score", "setting": "[9]; [15]", "result": 0.293}]}, {"smiles": "Cc1cc(O)cc(C)c1/C=C/c1cncc(C(N)=O)c1", "values": [{"measurement": "liver cell % of control", "setting": "[1]", "result": 105, "unit": "%"}, {"measurement": "parasite % of control", "setting": "[1]", "result": "146% (inactive)"}, {"measurement": "percent of negative control (+Dex)", "setting": "[2]", "result": "106% (inactive)"}, {"measurement": "z-score", "setting": "[2]", "result": 0.29}, {"measurement": "z-score", "setting": "[3]", "result": "-0.395 (inactive)"}, {"measurement": "z-score", "setting": "[4]", "result": "0.198 (inactive)"}, {"measurement": "EGFP object count", "setting": "[5]", "result": 4}, {"measurement": "EGFP/DsRed ratio", "setting": "[5]", "result": "0.013 (inactive)"}, {"measurement": "fraction signal", "setting": "[6]", "result": "-0.001 (inactive)"}, {"measurement": "z-score", "setting": "[9]; [14]", "result": "-0.353 (inactive)"}, {"measurement": "z-score", "setting": "[9]; [15]", "result": -0.218}]}, {"smiles": "CCn1c(-c2nonc2N)nc2c(C#CC(C)(C)O)nc(OC[C@H](N)c3ccccc3)cc21", "values": [{"measurement": "liver cell % of control", "setting": "[1]", "result": 91.7, "unit": "%"}, {"measurement": "parasite % of control", "setting": "[1]", "result": "78.3% (inactive)"}, {"measurement": "percent of negative control (+Dex)", "setting": "[2]", "result": "106% (inactive)"}, {"measurement": "z-score", "setting": "[2]", "result": 1.86}, {"measurement": "z-score", "setting": "[3]", "result": "0.015 (inactive)"}, {"measurement": "z-score", "setting": "[4]", "result": "-1.25 (inactive)"}, {"measurement": "EGFP object count", "setting": "[5]", "result": 7.5}, {"measurement": "EGFP/DsRed ratio", "setting": "[5]", "result": "0.207 (inactive)"}, {"measurement": "fraction signal", "setting": "[6]", "result": "-0.0025 (inactive)"}, {"measurement": "z-score", "setting": "[9]; [14]", "result": "-0.101 (inactive)"}, {"measurement": "z-score", "setting": "[9]; [15]", "result": 0.135}]}, {"smiles": "N#Cc1cccc(Nc2ncc(-c3ccccc3)o2)c1", "values": [{"measurement": "liver cell % of control", "setting": "[1]", "result": 108, "unit": "%"}, {"measurement": "parasite % of control", "setting": "[1]", "result": "125% (inactive)"}, {"measurement": "percent of negative control (+Dex)", "setting": "[2]", "result": "241% (active)"}, {"measurement": "z-score", "setting": "[2]", "result": 19.8}, {"measurement": "z-score", "setting": "[3]", "result": "-0.175 (inactive)"}, {"measurement": "z-score", "setting": "[4]", "result": "4.37 (inactive)"}, {"measurement": "EGFP object count", "setting": "[5]", "result": 6}, {"measurement": "EGFP/DsRed ratio", "setting": "[5]", "result": "0.11 (inactive)"}, {"measurement": "fraction signal", "setting": "[6]", "result": "-0.004 (inactive)"}, {"measurement": "z-score", "setting": "[9]; [14]", "result": "1.35 (inactive)"}, {"measurement": "z-score", "setting": "[9]; [15]", "result": 0.0963}]}]}
